Sampled rows, rich in hits. Any-hit rate of the full collection: about 15%.
Sm TGR inh: blocks Schistosoma mansoni thioredoxin glutathione reductase | AID 485364 | purified TGR, DTNB reduction, TNB absorbance 405 nm | Potency, µM (top dose mostly 114 µM), most hits filed as inhibitors | Q962Y6 | actives 3% (n = 360,000); further: nearly all actives have a fitted effect of over 60% in size
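Kinetic colorimetric format: TGR-catalysed, NADPH-driven DTNB reduction monitored via TNB absorbance. Enzyme dispensed at 20 nM; compound exposure 15 min at room temperature before reaction start.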
SARS PLpro yeast: SARS-CoV PLP inhibition in yeast | actives 0.19% (n = 330,000) | S. cerevisiae expressing SARS-CoV PLpro, growth rescue | Potency, µM (series often up to 32.9 µM), hits mostly activators; calls by dose curve; further: nearly all actives have a fitted effect of over 55% in size
Pf growth 96h: P. falciparum growth inhibition at 96 hours | P. falciparum luciferase reporter growth, 96 h | Potency, µM (top dose mostly 28.7 µM), actives largely listed as inhibitors | actives 6.9% (n = 320,000)
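Two parasite generations (96 h, 37 C, 5% CO2) of compound exposure in infected erythrocytes (0.05% parasitemia, 2% hematocrit). Luciferase-reporter P. falciparum; decreased luminescence indicates inhibited growth, aimed at apicoplast-acting delayed death.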
Pf growth 48h: P. falciparum growth inhibition at 48 hours (one generation). P. falciparum luciferase growth in erythrocytes, 48 h. Potency, µM (top dose mostly 28.7 µM), hits mostly inhibitors. actives 5.9% (n = 310,000). AID 504832
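Growth was read as firefly luciferase luminescence after a 48 h, 37 C, 5% CO2 exposure of compounds to reporter-bearing P. falciparum cultures (0.1% parasitemia, 2% hematocrit final) in Albumax-supplemented RPMI 1640.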
HCMV antiviral: blocks human cytomegalovirus replication; activity change, negative = inhibition, % at 57.5 µM; AID 1259415; HFF cells, HCMV-luciferase reporter, 72 h; hits give low values; actives 4.5% (n = 410,000); in the data active means activity change below about -60%; inconclusive means no clear call, values can overlap the other calls; inactive means above about -39%
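Human foreskin fibroblasts infected with luciferase-reporter HCMV at MOI 1 PFU/cell, compounds at two doses. Luciferase measured 72 h post infection; normalized to buffer-only basal and Salinomycin (10uM) controls.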
HCV inh: inhibitors of hepatitis C virus infection; Huh7.5.1 HCVcc-Cre infection, luciferase reporter, 44 h; Potency, µM (top dose mostly 41.8 µM), usual class: inhibitors; actives 3.4% (n = 340,000); AID 651820
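Seed cells (1,000/well) for 4 h; treat with compound and infect with HCVcc-Cre, moi about 0.5. Incubate 44 h, then detect luciferase activity.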
Hits are given with their value; n = inactive; u = inconclusive; x = no result shown; [ ] = dose if it differs, or a comment. Unless noted, the call rests on the fitted dose curve; in most records, active means well fitted curve in the direction sought with a large enough effect; inconclusive means small, poorly fitted or top-dose-only effect, or another doubt; inactive means no such curve, though single readings can be large; an effect the other way counts as inactive or inconclusive.

SMILES	Sm TGR inh	SARS PLpro yeast	Pf growth 96h	Pf growth 48h	HCMV antiviral	HCV inh
Cc1nn(CC(=O)NCCc2ccco2)c(=O)c2nn(-c3ccccc3)c(C)c12	32µM	n	n	n	n	n
Cc1cc(/C=C2\SC(=S)N(C)C2=O)c(C)n1-c1ccccc1O	x	x	x	x	n	7.08µM
CCOC(=O)C1(CCc2ccccc2)CCN(C(=O)C2=C(C)OCCO2)CC1	n	n	u	n	n	n
Clc1ccc(CSc2snnc2-c2ccccc2)cc1	n	n	u	13µM	n	n
Cc1cc(C)c(C(=O)/C=C/c2ccc3c(c2)OCO3)c(=O)[nH]1	n	n	n	n	-101.3	u
Cc1ccc(/C=C(\C#N)C(=O)N2CCCC2)c(C)c1	n	n	n	n	n	n
Cc1ccc(NC2c3ncccc3C(=O)N2Cc2ccco2)c(C)c1 (stereo not given)	n	n	n	u	n	n
COc1ccc(C(=O)O/N=C(\N)c2ccc(OC)c(OC)c2)c(OC)c1	n	n	n	n	x	12.6µM
O=C(COc1ccc([N+](=O)[O-])cc1Cl)NCC1CCCO1 (stereo not given)	n	n	n	n	n	n
COc1ccccc1C(=O)NC(=S)Nc1ccc(NC(=O)c2ccco2)cc1	n	n	5.2µM	u	-75	n
COc1ccc(C(=O)OCC(=O)NCC2CCCO2)cc1S(=O)(=O)N1CCCc2ccccc21 (stereo not given)	n	n	n	n	n	n
CCc1cc(C(=O)Nc2cc(S(=O)(=O)N(CC)CC)ccc2N2CCOCC2)sc1C	n	n	9.3µM	u	n	u
CCOC(=O)c1nc(Nc2ccc(Nc3ccccc3)cc2)c2ccccc2n1	n	n	u	u	u	11µM
COc1cccc(NC(=O)CN(C)C(=O)CSc2ccc3c(c2)OCCO3)c1	n	n	u	n	n	u
O=c1oc2cc(Oc3c([N+](=O)[O-])cc(C(F)(F)F)cc3[N+](=O)[O-])ccc2c2c1CCCC2	n	n	u	n	n	3.2µM
CCOc1ccccc1N1CC(c2nc3ccccc3n2CCOc2ccccc2OC)CC1=O (stereo not given)	u	x	x	x	n	x
O=[N+]([O-])c1ncccc1OCc1ccc(Br)cc1F	n	n	n	n	n	n
O=C(COCc1nc2ccccc2c(=O)[nH]1)NC1CCCC1	n	n	u	n	n	n
COc1ccc(CCNC(=O)c2cc3c(=O)n4ccccc4nc3n(CC3CCCO3)c2=N)cc1OC (stereo not given)	n	n	u	u	n	8.91µM
COc1ccc(NC(=O)C2CCCN(c3ncnc4c3nc3n4CCCCC3)C2)c(OC)c1 (stereo not given)	n	x	x	x	n	x
CCC(CC)NC(=O)c1oc2ccccc2c1COc1ccccc1	n	n	4.1µM	6.6µM	n	u
O=S(=O)(c1ccc(-c2cc(C(F)(F)F)on2)s1)N1CCN(c2ccc(F)cc2)CC1	n	x	x	x	n	x
COc1ccccc1NC(=O)CSc1ncc2c(n1)-c1cc(Cl)ccc1N(Cc1ccccc1)S2(=O)=O	n	x	x	x	n	x
COc1ccc(/C=C/c2c([N+](=O)[O-])c(=O)n(C)c(=O)n2C)cc1O	n	n	x	n	-103	n
Cc1cc(=O)oc(C)c1C(=O)NCc1ccco1	44.7µM	n	n	n	n	n
SMILES	Sm TGR inh	SARS PLpro yeast	Pf growth 96h	Pf growth 48h	HCMV antiviral	HCV inh
O=C1Nc2ccccc2OCc2c1cccc2[N+](=O)[O-]	n	n	n	u	n	n
Cc1ccc2c(c1)CCCN2C(=O)c1ccoc1C	50µM	n	x	n	n	n
CCCn1nnc(NC(=S)NC(=O)/C=C/c2ccco2)n1	7.08µM	n	n	n	n	n
O=C(CN1CCN(S(=O)(=O)c2ccccc2)CC1)NC(=O)NCc1ccco1	n	n	n	n	n	n
Cc1cc(C(=O)OCn2nnc3ccccc3c2=O)c(C)n1-c1ccccc1	n	n	1.9µM	u	n	u
CCN(CCCNC(=O)CCc1nc(-c2ccc(OC)cc2)no1)c1cccc(C)c1	n	n	13µM	x	n	u
COc1ccc(OC)c(Cc2nnc(CCC(=O)NC3C4CC5CC(C4)CC3C5)o2)c1 (stereo not given)	n	n	n	10µM	n	n
CN(Cc1ccc(OC(F)F)cc1)C(=O)c1cccc(S(=O)(=O)N2CCN(Cc3ccccc3)CC2)c1	x	x	x	x	-92	5.6µM
C#Cc1ccc(NC(=O)C2(C)CCN2C(=O)Cc2ccc(C(C)C)cc2)cc1 (stereo not given)	x	x	x	x	-82	x
COc1ccc2[nH]c(=O)c(CN(Cc3cccs3)C(=S)Nc3cccc(C)c3)cc2c1	n	n	u	15µM	-66	u
CCOC(=O)CN1C(=O)N[C@@H](CCc2ccccc2)C(C(C)=O)=C1C	x	x	x	x	n	n
Cc1cc(C)c2c(n1)nn1c(N3CCN(c4ccccn4)CC3)cc(C)nc21	n	n	3.3µM	n	x	n
O=[N+]([O-])c1ccc(N2CCN(C(=S)Nc3ccccc3)CC2)cc1	n	n	n	2.08µM	u	n
COC(=O)C1=C(C)N(Cc2ccccc2)C(=NCc2ccc(OC)cc2)N[C@H]1c1ccccc1	n	n	n	u	n	u
CC(=O)Nc1c(S(=O)(=O)c2ccccc2)c2nc3ccccc3nc2n1Cc1ccccc1	n	n	n	u	x	n
CCN1CCN(CCNC(=O)c2cc(Cl)c(NC(=O)C3=C(C)OCCS3)cc2OC)CC1	n	n	n	n	u	u
CC(C)(C)N(NC(=O)c1ccccc1)C(=O)c1ccc(C(=O)N(NC(=O)c2ccccc2)C(C)(C)C)cc1	n	n	n	n	-60	n
COc1ccc(OC)c(NC(=O)CS(=O)(=O)Cc2ccccc2)c1	n	n	n	n	n	n
COC(=O)c1ccc2c(=O)n(CCCCCC(=O)N3CCN(c4cccc(C)c4C)CC3)c(=O)[nH]c2c1	n	x	x	x	n	x
CCSc1nnc(NC(=O)C(C)C)s1	n	n	n	x	n	n
Cc1ccc(NC(=S)N2CCC(N(C)CC3CCCO3)CC2)cc1C (stereo not given)	u	n	1.47µM	n	n	n
CCCCCC(=O)Nc1ccc(C2C(=O)c3ccccc3C2=O)cc1	n	n	u	13.1µM	n	2.51µM
COc1cccc(/C=N/NC(=S)NC2CC3CCC2C3)c1OC (stereo not given)	n	n	4.65µM	6.57µM	n	n
NC(=O)c1cc(S(=O)(=O)N2CCN(c3ccc(F)cc3)CC2)cs1	n	x	x	x	n	x
CCOc1cccc2sc(N3CCN(C(=O)C(C)(C)C)CC3)nc12	n	x	x	x	n	x
Cc1ccc(Cl)c(OCC(=O)Nc2cc(S(=O)(=O)N3CCOCC3)ccc2N2CCCC2)c1	n	n	8.3µM	12µM	n	n
CN1CCc2c1nc1ccccc1c2N=C1CCCN1Cc1ccccc1	n	n	u	u	-61	u
CCN(CC)CCCNC(=O)c1cc2c(-c3ccc(Cl)cc3)nn(C)c2s1	n	n	u	x	x	11µM

Screens deposited in PubChem by National Center for Advancing Translational Sciences (NCATS).
